The compounds below were run on H1 OCT4-GFP hESC (assay: survival Z score in repeat assay, Calcein AM perimeter-filtered objects (vs plate mean) (Z score (SD)); higher = more surviving cells, active = 3 or more). Details: 10 µM, 2 days, cells per well: 1500, rescreen.
Method: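 Top perimeter-filtered hits were cherry-picked and rescreened in the same Calcein AM assay (H1 OCT4-GFP hESCs, 1500 cells/well, 10 µM, 2 days, objects with perimeter ≥100 µm). Results are per-plate Z scores; a hit is Z ≥3.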

| Structure (SMILES) | survival Z score in repeat assay |
| --- | --- |
| O=S(=O)(c1cccc2cnccc12)N1CCCNCC1 | 4.63 (active) |
| CC(N/C(=N\C#N)Nc1ccncc1)C(C)(C)C (configuration not stated) [Pinacidil] | 0.345 (inactive) |
